# Measured values reported in PubChem BioAssay AID651710 (Broad Institute, 2012).
# Hit rate of the full screen: of about 360,000 compounds, about 1,600 (0.44%) were called active.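 How the source made its calls: active means every replicate showing at least 50% inhibition; inconclusive means mean inhibition at least 50% but not in every replicate; inactive means the rest.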 For the sample, actives were picked, then their nearest neighbours and some compounds at random.
# Target: DNA repair protein RAD52 homolog (Homo sapiens) (UniProt P43351)
# Sequence (P43351 whole entry, looked up): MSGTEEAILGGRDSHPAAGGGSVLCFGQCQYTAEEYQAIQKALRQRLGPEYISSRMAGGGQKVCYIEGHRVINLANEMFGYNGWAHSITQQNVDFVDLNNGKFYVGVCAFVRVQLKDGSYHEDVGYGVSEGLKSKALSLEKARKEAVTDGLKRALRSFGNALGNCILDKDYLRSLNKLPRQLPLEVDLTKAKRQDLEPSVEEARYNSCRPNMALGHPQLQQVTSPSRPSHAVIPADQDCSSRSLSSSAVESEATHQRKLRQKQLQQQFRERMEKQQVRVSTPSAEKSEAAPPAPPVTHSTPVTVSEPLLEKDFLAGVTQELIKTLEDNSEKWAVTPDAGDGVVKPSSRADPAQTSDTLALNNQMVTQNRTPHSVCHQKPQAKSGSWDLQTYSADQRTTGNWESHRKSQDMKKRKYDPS
# Assay: blockers of RAD52 strand annealing activity – biochemical, FRET, single point, set 2, primary screen (AID 651710)
# Conditions: recombinant RAD52 DNA annealing, FRET fluorescence; at 18.7 µM; active compounds read high
row,Structure (SMILES),inhibition
1,Cc1cccc(C)c1OCCN1CCOCC1,-1.02% (inactive)
2,CC(C)NC(=O)Nc1ccc2c(c1)C(=O)N([C@@H](C)CO)C[C@H](C)[C@@H](CN(C)S(C)(=O)=O)O2,-11% (inactive)
3,O=C(N[C@H]1CC[C@@H](CCNS(=O)(=O)c2ccccc2)O[C@@H]1CO)c1cnccn1,-13.2% (inactive)
4,Cc1onc(-c2ccccc2)c1C(=O)N=C(N)c1ccc(Cl)cc1,-19.5% (inactive)
5,O=C(Nc1ccccc1)N[C@H]1CC[C@H](CCNC(=O)c2ccccc2F)O[C@H]1CO,-10.3% (inactive)
6,CCCN(C)C[C@@H]1OCCCC[C@@H](C)Oc2ccc(NC(=O)Nc3ccc(C(F)(F)F)cc3)cc2C(=O)N([C@H](C)CO)C[C@H]1C,61.7% (active)
7,COc1ccc(S(=O)(=O)Nc2ccc3c(c2)C(=O)N([C@H](C)CO)C[C@@H](C)[C@H](CN(C)Cc2ccccc2)O3)cc1,12.7% (inactive)
8,Cc1ccc(-c2ccc3c(c2)O[C@@H](CN(C)C(=O)CC2CC2)[C@@H](C)CN([C@@H](C)CO)S3(=O)=O)cc1,18.4% (inactive)
9,Cn1c(=O)n(C)c2cc(C(=O)Nc3ccc(Br)cc3)ccc21,-11.5% (inactive)
10,CO[C@H]1CN(C)C(=O)c2cc(NC(=O)Nc3ccccc3)ccc2OC[C@@H](C)N(C(=O)Nc2c(C)noc2C)C[C@@H]1C,8.84% (inactive)
11,CO[C@@H]1CN(C)C(=O)c2cc(NC(=O)NC(C)C)ccc2OC[C@@H](C)N(CC2CC2)C[C@@H]1C,-2.47% (inactive)
12,O=C(NC[C@H]1CC[C@H]2[C@H](CN2Cc2cccc(Cl)c2)O1)C1CC1,-6.18% (inactive)
13,C#Cc1cc(N2CCN(C(=O)c3ccoc3)CC2)n2nc(-c3cccc(Cl)c3)cc2n1,10.8% (inactive)
14,COc1ccc(NC(=O)C2C3CCC(O3)C2C(=O)O)cc1OC (centres undefined),71.2% (active)
15,CN(C)CC(=O)Nc1ccc2c(c1)[C@H]1C[C@@H](CC(=O)NCc3ccc(-c4ccccc4)cc3)O[C@H](CO)[C@H]1O2,60.2% (active)
16,O=C(/C=C/c1cn(-c2ccccc2)nc1-c1ccc2c(c1)OCCO2)NCCCN1CCOCC1,50.5% (active)
17,O=C(C[C@H]1CC[C@H]2[C@@H](COC[C@H](O)CN2Cc2nccs2)O1)NCc1ccc(Oc2ccccc2)cc1,9.32% (inactive)
18,O=C(NCCN1CCN(Cc2ccccc2)CC1)c1cc2c(=O)[nH]c3ccccc3c2s1,-32.4% (inactive)
19,CO[C@H]1CN(C)C(=O)c2ccc(NC(=O)c3cnccn3)cc2OC[C@H](C)N(C)C[C@@H]1C,2.76% (inactive)
20,COCC#Cc1cnc2c(c1)C(=O)N([C@H](C)CO)C[C@H](C)[C@@H](CN(C)C(=O)Nc1cc(F)ccc1F)O2,-15.1% (inactive)
21,CCN(CC)CCCNC(=O)c1cc2c(=O)[nH]c3ccc(C)cc3c2s1,54.3% (active)
22,CCCn1c2ccccc2c2cnn(CC(=O)NCCCN3CCCCC3CC)c(=O)c21 (centres undefined),6.95% (inactive)
23,CCCC1=Nc2cc(C(=O)NCCN3CCCC3)ccc2Sc2ccccc21,34% (inactive)

row,Structure (SMILES),inhibition
1,Cc1nc(N=C(N)N)nc2c(C)cccc12,81.9% (active)
2,O=C(NCCN1CCOCC1)c1ccc2c(c1)N(Cc1cccc(Cl)c1)C(=O)c1ccccc1S2(=O)=O,-15.4% (inactive)
3,C[C@H]1CN([C@@H](C)CO)C(=O)Cc2cc(NC(=O)Nc3ccc(F)cc3)ccc2O[C@@H]1CN(C)C(=O)NC1CCCCC1,-2.6% (inactive)
4,COc1ccc2[nH]c3c(C)c4cc[n+](C)cc4c(C)c3c2c1,94.3% (active)
5,CN(C)CC(=O)Nc1ccc2c(c1)[C@H]1C[C@H](CC(=O)NCc3ccccc3)O[C@@H](CO)[C@H]1O2,-10.3% (inactive)
6,N#C[C@@H]1[C@H](c2ccccc2C2=CCCCC2)[C@@H](CO)N1S(=O)(=O)c1cccc(F)c1,-3.37% (inactive)
7,CC(=O)c1cccc(-c2cnc3c(NC=O)cc(-c4ccccc4Oc4ccccc4)cn23)c1,-29.2% (inactive)
8,CC(C)NC(=O)N1C[C@@H]2[C@H](c3ccccc31)[C@H](CO)N2C(=O)C1CCCC1,0.805% (inactive)
9,CC1CN(c2nc(Nc3ccccc3)nc(N)c2[N+](=O)[O-])CC(C)O1 (centres undefined),-8.87% (inactive)
10,CCCC#Cc1ccc([C@@H]2[C@@H](CO)N3C(=O)CN(C(=O)Nc4ccc(F)cc4)C[C@@H]23)cc1,6.28% (inactive)
11,CN(C)CC(=O)N1[C@@H](C#N)[C@@H](c2ccccc2-c2ccccc2F)[C@@H]1CO,-4.36% (inactive)
12,c1ccc2cc3c(NCCN4CCOCC4)ccnc3cc2c1,79% (active)
13,Cc1cc2oc3ccc(NCCC4CCCN4C)cc3c(=O)c2cc1C (centres undefined),60.4% (active)
14,COc1ccc2c3c([nH]c2c1)[C@H](CO)N(C(=O)c1ccncc1)CC31CCN(C(=O)c2ccncc2)CC1,2.16% (inactive)
15,CCCNC(=O)C[C@H]1C[C@H]2c3cc(NC(=O)NC4CCCCC4)ccc3O[C@H]2[C@H](CO)O1,3.19% (inactive)
16,COc1cccc(-c2ccc([C@@H]3[C@@H](CO)N4C(=O)CN(C(=O)C5CCCCC5)C[C@H]34)cc2)c1,-17.9% (inactive)
17,Cc1cccc(NC(=O)NC2(C)CCS(=O)(=O)C2)c1 (centres undefined),-1.1% (inactive)
18,COc1ccc(CNC(=O)C[C@H]2C[C@H]3c4cc(NS(C)(=O)=O)ccc4O[C@H]3[C@@H](CO)O2)cc1,9.84% (inactive)
19,CCc1ccc(S(=O)(=O)NCC(O)COc2ccc(OC)cc2)cc1 (centres undefined),-8.48% (inactive)
20,Cc1ccc2c(c1)C1CN(C)CCC1N2C(=S)Nc1ccc(OC(F)F)cc1 (centres undefined),-9.14% (inactive)
21,COc1ccc(NC(=O)N(C)C[C@@H]2Oc3c(NS(=O)(=O)c4ccc(OC)cc4)cccc3C(=O)N([C@H](C)CO)C[C@@H]2C)cc1,-3.75% (inactive)
22,COc1ccc(C#Cc2ccc3c(c2)[C@]2(C(=O)N3)[C@H](C(=O)N3CCCCCCC3)[C@H]3C(=O)O[C@H](c4ccccc4)[C@H](c4ccccc4)N3[C@@H]2c2ccc(O)cc2)cc1,0.035% (inactive)
23,COc1ccc(NC(=O)N(C)C[C@H]2Oc3ccc(NS(=O)(=O)c4ccc(F)cc4)cc3C(=O)N([C@@H](C)CO)C[C@@H]2C)cc1,15.8% (inactive)

row,Structure (SMILES),inhibition
1,C[C@H](CO)N1C[C@H](C)[C@@H](CN(C)S(C)(=O)=O)OCCCC[C@H](C)Oc2ccc(NC(=O)Nc3ccc(C(F)(F)F)cc3)cc2C1=O,9.95% (inactive)
2,C[C@@H]1CCCCO[C@H](CN(C)Cc2ccc(C(F)(F)F)cc2)[C@H](C)CN([C@H](C)CO)C(=O)c2cc(NC(=O)Nc3ccc(F)cc3)ccc2O1,-10% (inactive)
3,COCc1c(C(=O)OCC(=O)Nc2ccc(OC(F)F)cc2)oc2ccccc12,-1.64% (inactive)
4,CCN1CCCC1CNC(=O)c1ccc2c(c1)NC(=O)/C(=C\c1ccccc1F)S2 (centres undefined),87.1% (active)
5,CC(=O)NCCn1c(SCC(=O)Nc2ccc(C)cc2)nc2ccccc2c1=O,-11.4% (inactive)
6,COc1ccccc1S(=O)(=O)N(C)C[C@H]1Oc2cc(C#CCC3CCCC3)ccc2S(=O)(=O)N([C@@H](C)CO)C[C@H]1C,9.21% (inactive)
7,CCN(CC)CCNC(=O)c1ccc(NC(=O)c2cc(-c3ccncc3)nc3ccccc23)cc1,54.5% (active)
8,Cc1cccc(NC(=S)NCc2ccc3[nH]c4c(c3c2)CCCC4)c1,-21.7% (inactive)
9,Cc1ccc(C(=O)N/C(=C\c2ccc(F)cc2)C(=O)NCCN2CCOCC2)cc1,-4.68% (inactive)
10,O=C1Nc2cc(C(=O)N3CCC(N4CCCCC4)CC3)ccc2S/C1=C\c1ccccc1,39.6% (inactive)
11,COc1ccc(-n2nnnc2SCC(=O)c2ccc(OC)c(OC)c2)cc1,-22.4% (inactive)
12,CCC1Oc2ccccc2N(CC(=O)NCCCN2CCN(CC)CC2)C1=O (centres undefined),-5.96% (inactive)
13,Nc1c(C(=O)OCC(=O)Nc2ccc(OC(F)F)cc2)[nH]c(=O)[nH]c1=O,-4.75% (inactive)
14,O=C(CCC(=O)Nc1ccccc1)N/N=C/c1ccccc1F,-7.35% (inactive)
15,C[C@@H]1CN([C@H](C)CO)C(=O)c2cc(NS(=O)(=O)c3cccs3)ccc2O[C@@H](C)CCCCO[C@@H]1CN(C)S(=O)(=O)c1cccs1,-0.96% (inactive)
16,COCCNc1nc(Nc2ccccc2Cl)c2sc(-c3ccccc3)cc2n1,-21.9% (inactive)
17,COc1ccc(NC(=O)N(C)C[C@@H]2Oc3ccc(NC(=O)CCC(F)(F)F)cc3C(=O)N([C@@H](C)CO)C[C@H]2C)cc1,-4.28% (inactive)
18,C[C@H](CO)N1C[C@H](C)[C@H](CN(C)C(=O)Nc2ccc3c(c2)OCO3)Oc2ccc(NC(=O)Nc3ccccc3)cc2CC1=O,-4.77% (inactive)
19,Cc1noc(C)c1S(=O)(=O)N(C)C[C@H]1Oc2ccc(NC(=O)CCN3CCOCC3)cc2CC(=O)N([C@H](C)CO)C[C@H]1C,-2.41% (inactive)
20,COCC#Cc1ccc2c(c1)O[C@@H](CN(C)C(=O)Nc1ccccc1F)[C@H](C)CN([C@H](C)CO)S2(=O)=O,11.1% (inactive)
21,CCOCCCNC(=S)Nc1ccc2nc(N3CCN(CC)CC3)cc(C)c2c1,61% (active)
22,CCN1CCCC1CNC(=O)c1cc2cc(OC)c(OC)cc2[nH]1 (centres undefined),2.51% (inactive)
23,COc1ccc(-c2nn(-c3ccccc3)cc2/C=C\C(=O)N2CCOCC2)cc1[N+](=O)[O-],-18.6% (inactive)
